{"source": "PubChem BioAssay AID449762", "about": "(Southern Research Specialized Biocontainment Screening …, 2010)", "note": "The whole screen tested about 330,000 compounds, of which about 1,900 (0.58%) were called active. About 4% were inconclusive and are not listed. Not all results are given here. Results with a measured potency or affinity are listed apart. Unmarked numbers belong to inactive results. Cut-off read from the data, not from the text of the source: inconclusive = inhibition above about 70% without an active follow-up result; inactive = below that."}
{"test": "M. tuberculosis growth inhibition, HTS (AID 449762);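 note: bacterial growth assessed after seven days of incubation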", "conditions": "M. tuberculosis H37Rv growth inhibition, 7H9 media; at 25 µM; stronger effect = higher value", "units": {"inhibition": "%"}}
{"smiles": "Cc1cc(-c2ccccc2)cc(C)[n+]1Cc1ccccc1", "inhibition": 4.78}
{"smiles": "O=C([O-])c1cc(-c2ccccc2)cc(-c2ccccc2)[n+]1Cc1ccccc1", "inhibition": 2.25}
{"smiles": "Cn1c(=O)cc(SCC(=O)N2CCOCC2)c2ccc(Cl)cc21", "inhibition": -11.3}
{"smiles": "Cn1c(=O)cc(SCC(=O)N2CCCC2)c2ccc(Cl)cc21", "inhibition": 3.77}
{"smiles": "Cc1cccc(CCNC(=O)c2cc(S(=O)(=O)N3CCCC3)cn2C)c1", "inhibition": -6.27}
{"smiles": "Cc1ccc(/C=C/C(=O)OCC(=O)NC(=O)NCc2ccccc2)cc1", "inhibition": -1.66}
{"smiles": "CC1(C)CC(=O)C2=C(C1)OC(N)=C([N+](=O)[O-])C2c1cccs1", "note": "(configuration not stated)", "inhibition": 3.64}
{"smiles": "Cc1ccc(C2C(C#N)=C(N)OC3=C2C(=O)CC(C)(C)C3)s1", "note": "(configuration not stated)", "inhibition": 4.01}
{"smiles": "COC(C(=O)Nc1cccc(F)c1)c1ccccc1", "note": "(configuration not stated)", "inhibition": 1.2}
{"smiles": "CCN1CCN(c2ccc(S(=O)(=O)N3CCCCC3)cc2NC(=O)/C=C/c2ccc([N+](=O)[O-])cc2)CC1", "inhibition": 67.1}
{"smiles": "COc1ccc(/C=C/C(=O)Nc2cc(S(=O)(=O)N3CCCCC3)ccc2N2CCCCC2)cc1OC", "inhibition": 6.87}
{"smiles": "CCCCCNC(=O)c1ccc2c(c1)ncn2-c1ccc(OC)cc1", "inhibition": 13.7}
{"smiles": "CCOc1ccc([C@@H]2CC=C(C(=O)O)[C@H](c3ccc(Cl)cc3)N2S(=O)(=O)c2ccc(C)cc2)cc1", "inhibition": -1.26}
{"smiles": "Cn1cc(CCNC(=O)CC2C(=O)NCCN2Cc2cccc(Oc3ccccc3)c2)cn1", "note": "(configuration not stated)", "inhibition": 2.08}
{"smiles": "CCCCCNC1=CC(=O)CC(c2ccccc2)C1", "note": "(configuration not stated)", "inhibition": -1.58}
{"smiles": "CN(C)CCCNC1=CC(=O)CC(c2ccccc2)C1", "note": "(configuration not stated)", "inhibition": -4.95}
{"smiles": "COc1ncnc2c1cnn2-c1ccccc1", "inhibition": 7.17}
{"smiles": "C=CCOn1c(=O)c(-c2ccc(OCC)cc2)[n+]([O-])c2ccccc21", "inhibition": 6.39}
{"smiles": "O=C(CCCSc1nc2ccccc2[nH]1)N1CCN(c2ccc([N+](=O)[O-])cc2)CC1", "inhibition": -13.5}
{"smiles": "CC(C)CCNC(=O)C1CCCN(S(=O)(=O)c2ccc(-n3cnnn3)cc2)C1", "note": "(configuration not stated)", "inhibition": 1.26}
{"smiles": "CCOC(=O)/C=C/C(=O)OCc1csc(CC(=O)Nc2ccccc2C)n1", "inhibition": -12.3}
{"smiles": "C/C=C/C(=O)OCc1csc(CC(=O)Nc2ccccc2C)n1", "inhibition": -2.53}
{"smiles": "Cc1cc(NC(=O)/C(C#N)=C/c2ccc(-c3cccc(C(F)(F)F)c3)o2)n(-c2ccccc2)n1", "inhibition": 9.74}
{"smiles": "CC(=O)NNc1nc2ccccc2s1", "inhibition": -19.1}
{"smiles": "COc1ccc(OCC(=O)NNc2nc3ccccc3s2)cc1", "inhibition": 70}
{"smiles": "O=C(NNc1nc2ccccc2s1)Nc1ccc(F)cc1", "inhibition": 7.66}
{"smiles": "COc1ccc2nc(NNC(=O)COc3ccccc3)sc2c1", "inhibition": 6.88}
{"smiles": "CCc1[nH]nc(C(=O)N2CCCC(C(=O)c3cccc(OC(C)C)c3)C2)c1C", "note": "(configuration not stated)", "inhibition": 8.32}
{"smiles": "CCOC(=O)Cn1nc(-c2ccc(C)cc2)ccc1=O", "inhibition": -1.62}
{"smiles": "CCOC(=O)c1ccccc1NC(=O)CSc1cccc[n+]1[O-]", "inhibition": -5.24}
{"smiles": "COC(=O)c1ccc(C(=O)OC)c(NC(=O)CSc2ccccn2)c1", "inhibition": 45}
{"smiles": "Cc1c(Cl)cccc1NC(=O)CCN1CCN(C)CC1", "inhibition": -6.21}
{"smiles": "O=C(NCCc1ccccc1)c1c(O)c2cccc3c2n(c1=O)CC3", "inhibition": -1.91}
{"smiles": "CCCCN(C(=O)NC(=O)Nc1ccc(C)cn1)S(C)(=O)=O", "inhibition": -2}
{"smiles": "Cc1ccc(NC(=O)CSc2nc3ccccc3c(=O)n2CCCN2CCCCC2)cc1C", "inhibition": 24.1}
{"smiles": "CC1CCN(CCCn2c(SCC(=O)Nc3ccccc3Cl)nc3ccccc3c2=O)CC1", "inhibition": 6.66}
{"smiles": "Cc1ccccc1N(Cc1cc(=O)[nH]c2ccccc12)C(=O)C(C)C", "inhibition": -1.51}
{"smiles": "C#CCCC/C(=C\\C(=O)N(C)[C@H](C(=O)N(C)[C@H](C(=O)N(C)[C@H](C(=O)N(C)[C@H](C(N)=O)C(C)C)C(C)C)C(C)C)C(C)C)OC", "inhibition": 2.88}
{"smiles": "Cc1cccc([C@@H]2[C@@H]3C(=O)N(Cc4ccccc4)C(=O)[C@@H]3[C@]3(Cc4ccccc4)C(=O)N(c4cccc(Cl)c4)C(=O)N23)c1", "inhibition": 12.6}
{"smiles": "Cc1cc(Cn2nc(C(=O)NCc3cccc(Br)c3)cc2-c2ccccc2)on1", "inhibition": 25.4}
{"smiles": "Cc1ccc(N2C(=S)NC3c4cc(Cl)ccc4OC2(C)C3C(=O)N(C)C)cc1", "note": "(configuration not stated)", "inhibition": 0.53}
{"smiles": "CN(C)C(=O)C1C2NC(=S)N(c3cccc(Cl)c3)C1(C)Oc1ccc(Cl)cc12", "note": "(configuration not stated)", "inhibition": -0.86}
{"smiles": "CSc1cccc(CN2CCN(CCC(C)C)C(CCO)C2)c1", "note": "(configuration not stated)", "inhibition": -6.35}
{"smiles": "COc1ccc(NC(=O)c2cn(CCC#N)nc2-c2ccccc2)cc1", "inhibition": 1.76}
{"smiles": "Cc1nc(C)c(C(=O)N(c2ccc(F)cc2)C(C(=O)NCC2CCCO2)c2ccccc2)s1", "note": "(configuration not stated)", "inhibition": 6.83}
{"smiles": "Cc1onc(C(=O)N2CCN(Cc3ccccc3)CC2)c1[N+](=O)[O-]", "inhibition": 3.07}
{"smiles": "CC(=N\\NC(=O)c1ccccc1)/C(=N/O)C(=O)Nc1ccccc1", "inhibition": 19.5}
{"smiles": "O=C1C(c2c(O)[nH]c3ccccc23)=Nc2ccccc21", "inhibition": 26.2}
{"smiles": "O=C1C(C2=C(O)c3ccccc3C2=O)=Nc2ccccc21", "inhibition": -18.6}
{"smiles": "O=C(CCCn1c(=O)[nH]c2cc(Cl)ccc2c1=O)NCCCN1CCCC1=O", "inhibition": 1.6}
{"smiles": "C=CCn1c(SC)nnc1-c1ccc2ncccc2c1", "inhibition": 0.53}
{"smiles": "COc1ccccc1OCc1ccc(C(=O)Nc2cc(OC)c(OC)c(OC)c2)o1", "inhibition": 1.45}
{"smiles": "COc1ccc(NC(=O)c2ccc(COc3ccccc3Br)o2)cc1OC", "inhibition": 55.9}
{"smiles": "O=C1CC2(CCCCC2)Oc2ccccc21", "inhibition": 2.84}
{"smiles": "O=C(NCC1CC1)c1ccc(Oc2cc(Cl)cc(Cl)c2)o1", "inhibition": 8.88}
{"smiles": "N#Cc1ccc(/C=C\\c2nccc3c2[nH]c2ccccc23)cc1", "inhibition": 23.4}
{"smiles": "Fc1ccc(/C=C\\c2nccc3c2[nH]c2ccccc23)cc1", "inhibition": 3.87}
{"smiles": "CCCn1c(SCC(=O)N2CCCc3ccccc32)nnc1-c1ccco1", "inhibition": -5.68}
{"smiles": "C=CCN(C/C(=N\\O)c1sc(C(=O)OCC)nc1C)c1cccc(Br)c1", "inhibition": 62.6}
{"smiles": "CCOC(=O)c1nc(C)c(C(C)=O)s1", "inhibition": -0.23}
{"smiles": "CCOC(=O)c1c(C)[nH]c(C(=O)OCC(=O)NCc2ccc(F)cc2)c1C", "inhibition": -3.74}
{"smiles": "COc1ccc(Nc2nc(-c3sc(C)nc3C)cs2)cc1", "inhibition": 11.6}
{"smiles": "COc1ccc(OC)c(Nc2nc(-c3sc(N)nc3C)cs2)c1", "inhibition": 65.1}
{"smiles": "CCNC(=O)N(CCOC)CC1CCCN(C2Cc3ccccc3C2)C1", "note": "(configuration not stated)", "inhibition": -1.33}
{"smiles": "Cc1cccc(CCNS(=O)(=O)c2ccc(S(=O)(=O)N3CCC(C)CC3)cc2)c1", "inhibition": -1.34}
{"smiles": "O=C1C(=C(O)c2ccccc2)C(=O)c2ccccc21", "inhibition": 4.16}
{"smiles": "COC1=C(c2ccccc2)C(=O)c2ccccc2C1=O", "inhibition": 5.34}
{"smiles": "CC(=O)Nc1ccc(S(=O)(=O)NC2(C(F)(F)F)NC(=O)N(c3ccccc3F)C2=O)cc1", "note": "(configuration not stated)", "inhibition": -8.69}
{"smiles": "Cc1cc(OCCCCOc2ccc(S(N)(=O)=O)c(C)c2)ccc1S(N)(=O)=O", "inhibition": 20.1}
{"smiles": "CCOc1ccc2c(c1)C(=O)c1cc(OCC(=O)O)ccc1-2", "inhibition": 1.9}
{"smiles": "CCc1cc(=O)oc2cc(C)cc(OC(=O)c3ccco3)c12", "inhibition": 4.45}
{"smiles": "Cc1nn(-c2ccccc2)c(Cl)c1C(=O)Nc1nnc(C2CCCC2)s1", "inhibition": 38.7}
{"smiles": "CCc1nnc(NC(=O)c2c(C)nn(-c3ccccc3)c2Cl)s1", "inhibition": 25.5}
{"smiles": "O=C(NCc1ccccc1)Nc1cccn(Cc2cccc(F)c2)c1=O", "inhibition": 5.8}
{"smiles": "COC(=O)[C@@]1(Cc2ccccc2)C=C[C@@H](C)N1C(C)=O", "inhibition": -1.39}
{"smiles": "CC(NC(=S)NCCN1CCOCC1)C12CC3CC(CC(C3)C1)C2", "note": "(configuration not stated)", "inhibition": -0.91}
{"smiles": "COC(=O)C1=C(C)N(Cc2ccccc2)C(=NCc2ccccc2)N[C@H]1c1ccccc1", "inhibition": 28.6}
{"smiles": "COC(=O)C1=C(C)N(Cc2ccccc2)C(=NCc2cc(OC)c(OC)c(OC)c2)N[C@H]1c1ccccc1", "inhibition": -1.97}
{"smiles": "CSc1ncccc1C(=O)NCc1ccc(C)cc1", "inhibition": -4.41}
{"smiles": "COC(=O)c1ccc(Cn2cc(C(F)(F)F)ccc2=O)cc1", "inhibition": 38.8}
{"smiles": "O=c1c([N+](=O)[O-])cc(C(F)(F)F)cn1Cc1c(Cl)cccc1Cl", "inhibition": 27.9}
{"smiles": "Cc1c(S(=O)(=O)Nc2ccc(Br)cc2)c(=O)n(C)c(=O)n1C", "inhibition": 1.85}
{"smiles": "C=C(C)c1cccc(C(C)(C)NC(=O)N(Cc2ccccc2)Cc2ccco2)c1", "inhibition": 0.97}
{"smiles": "Cc1coc2c(C)c3oc(=O)c(CCC(=O)NCCCn4ccnc4)c(C)c3cc12", "inhibition": 3.77}
{"smiles": "Cc1c(CCC(=O)NCCCn2ccnc2)c(=O)oc2cc3occ(C(C)(C)C)c3cc12", "inhibition": 19.4}
{"smiles": "CCc1cccc(NS(=O)(=O)c2ccc3c(c2)N(C)CCO3)c1", "inhibition": 3.34}
{"smiles": "CC1=C(C(=O)OCCC#N)C(c2cc3c(cc2Br)OCO3)NC(=O)N1", "note": "(configuration not stated)", "inhibition": 0.64}
{"smiles": "C=CCNC(=S)N/N=C(\\C)c1cccnc1", "inhibition": -7.58}
{"smiles": "CCCCCCCCCC(=O)N/N=C(\\C)c1cccnc1", "inhibition": 22.8}
{"smiles": "CCCCCCCCC(=O)N/N=C(\\C)c1cccnc1", "inhibition": 7.1}
{"smiles": "C=CCNC(=S)N/N=C(\\C)c1cccc(NC(C)=O)c1", "inhibition": -1.22}
{"smiles": "Cc1cc(C(=O)N2CCCC(N3CCN(c4cccc(C(F)(F)F)c4)CC3)C2)nn1C", "note": "(configuration not stated)", "inhibition": 5.35}
